Test results: PubChem BioAssay (Tox21)
Several values for one entry are separate records, joined by “and”; a condition that tells them apart may be missing. Equal values may be shown once. Inconclusive results are not listed. Entries that show only a call come without a potency. Some structures have more than one record in an assay (separate samples or runs), and their calls can disagree. Activity calls are given as the source filed them. Calls come from the whole dose curve; as a rule, active = well fitted curve in the direction sought with a large enough effect in the repeat runs; inconclusive = weak or mixed curves; inactive = no such curve, though single readings can be large; an effect the other way counts as inactive or inconclusive.

Columns and labels:
[1] = A CellTox Green Cytotoxicity Assay to monitor cytotoxicity in HEK293 cells - 40 hour (AID 1224871); note: nearly all actives have a fitted effect of over 45% in size; note: potency is the fitted concentration of half-maximal effect
How it was run: (§1)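 Tox21 screen in HEK293: membrane-impermeant cyanine dye fluoresces on binding dead-cell DNA; compound pinned 5 h post-seeding, plates held at 37 C, signal read repeatedly through 40 h.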

[2] = qHTS RealTime-Glo MT Cell Viability Assay in HEK293 cells - 16 hour (AID 1224872); note: nearly all actives have a fitted effect of over 50% in size; note: potency is the fitted concentration of half-maximal effect
How it was run: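 Cells + reagent dispensed (600 cells/well, HEK293) → 5 h at 37 C/5% CO2 → 23 nL compound in DMSO pinned → 40 h at 37 C → luminescence read at 0, 8, 16, 24, 32, 40 h.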

[3] = qHTS RealTime-Glo MT Cell Viability Assay in HepG2 cells - 8 hour (AID 1224873); note: nearly all actives have a fitted effect of over 55% in size; note: potency is the fitted concentration of half-maximal effect
How it was run: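 Real-time viability: cells seeded at 600 per well together with NanoLuc and cell-permeant prosubstrate, compounds added after 5 h incubation. Luminescence tracked at 0, 8, 16, 24, 32 and 40 h of exposure.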

[4] = A CellTox Green Cytotoxicity Assay to monitor cytotoxicity in HEK293 cells - 24 hour (AID 1224875); note: nearly all actives have a fitted effect of over 45% in size; note: potency is the fitted concentration of half-maximal effect
How it was run: as §1

[5] = A CellTox Green Cytotoxicity Assay to monitor cytotoxicity in HepG2 cells - 16 hour (AID 1224876); note: nearly all actives have a fitted effect of over 45% in size; note: potency is the fitted concentration of half-maximal effect
How it was run: (§2)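 Measurements at 0, 8, 16, 24, 32 and 40 h of treatment captured CellTox Green fluorescence in HepG2 cells that had been co-plated with reagent and preincubated 5 h at 37 C/5% CO2.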

[6] = qHTS RealTime-Glo MT Cell Viability Assay in HepG2 cells - 32 hour (AID 1224877); note: nearly all actives have a fitted effect of over 55% in size; note: potency is the fitted concentration of half-maximal effect
How it was run: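 Real-time, nonlytic viability: 600 HepG2 cells/well mixed with NanoLuc enzyme plus prosubstrate; 5 h settle, compound (DMSO) added by pintool; luminescence monitored over 40 h at 37 C.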

[7] = qHTS RealTime-Glo MT Cell Viability Assay in HEK293 cells - 0 hour (AID 1224880); note: top concentration of the series differs between compounds; nearly all actives have a fitted effect of over 45% in size
How it was run: (§3)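 HEK293 + NanoLuc + prosubstrate, 600 cells/well; 5 h, 37 C/5% CO2; compound 23 nL in DMSO by pintool; 37 C; luminescence read at 0, 8, 16, 24, 32 and 40 h time points.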

[8] = A CellTox Green Cytotoxicity Assay to monitor cytotoxicity in HepG2 cells - 24 hour (AID 1224878); note: nearly all actives have a fitted effect of over 45% in size; note: potency is the fitted concentration of half-maximal effect
How it was run: as §2

[9] = A CellTox Green Cytotoxicity Assay to monitor cytotoxicity in HepG2 cells - 40 hour (AID 1224879); note: nearly all actives have a fitted effect of over 40% in size; note: potency is the fitted concentration of half-maximal effect
How it was run: as §2

[10] = qHTS RealTime-Glo MT Cell Viability Assay in HEK293 cells - 40 hour (AID 1224874); conditions: RealTime-Glo luminescence; max response: stronger effect = lower value; note: nearly all actives have a fitted effect of over 50% in size; note: potency is the fitted concentration of half-maximal effect
How it was run: as §3

Compound	Potency [1]	Potency [2]	Potency [3]	Potency [4]	Potency [5]	Potency [6]	Potency [7]	Potency [8]	Potency [9]	Potency [10]	max response [10]
COC12CC[C@@]3(C[C@@H]1C(C)(O)C(C)(C)C)[C@H]1Cc4ccc(O)c5c4[C@@]3(CCN1CC1CC1)[C@H]2O5 (some centres not stated)	24.4 µM (active)	24.4 µM (active)	43.4 µM (active)	38.6 µM (active)	43.4 µM (active)	48.6 µM (active)	inactive				
CC(C)(COCC1CO1)COCC1CO1 (configuration not stated)	inactive	inactive	inactive	inactive	inactive	inactive	inactive	inactive	inactive		
CCN(CC)C(=S)[S-].CCN(CC)C(=S)[S-].[Zn+2]	5.45 µM (active)	5.45 µM (active)		15.4 µM (active)		13.7 µM (active)		12.2 µM (active)	10.9 µM (active)	2.73 µM (active)	
O=[N+]([O-])c1ccc(Oc2ccc(C(F)(F)F)cc2[N+](=O)[O-])cc1	inactive	19.5 µM (active)			inactive	inactive	inactive	inactive	inactive	17.4 µM (active)	
O=C(O)C1C2CCC(O2)C1C(=O)O (configuration not stated)	inactive	inactive	inactive	inactive	inactive	inactive	inactive	inactive			
Cc1ccc(C(=O)Cl)cc1	inactive	inactive	inactive		inactive	inactive	inactive	inactive	inactive		
COc1cc(N)c(Cl)cc1C(=O)NC1CN2CCC1CC2 (configuration not stated)	inactive	inactive	inactive	inactive		inactive	inactive	inactive	inactive		
Cc1cccc(OP(=O)(Oc2cccc(C)c2)Oc2cccc(C)c2)c1	inactive	inactive	inactive	inactive	inactive	inactive	inactive	inactive	inactive		
N#Cc1c(-c2ccc(Cl)cc2)[nH]c(C(F)(F)F)c1Br	49 µM (active)	6.92 µM (active)		inactive	inactive		inactive			1.23 µM (active)	
Nc1ccc(Sc2ccc(N)cc2)cc1	inactive	inactive	inactive	inactive		inactive					
COc1ccc(/C(=C/C(=O)N2CCOCC2)c2ccc(Cl)cc2)cc1OC	inactive	inactive	inactive	inactive	inactive	inactive	inactive	inactive			
Clc1ccc(COC(Cn2ccnc2)c2ccc(Cl)cc2Cl)cc1 (configuration not stated)	45.7 µM (active) and 54.7 µM (active) and inactive	20.4 µM (active) and 19.4 µM (active)	43.5 µM (active)			48.8 µM (active)	inactive	45.7 µM (active) and 54.7 µM (active)			
CCOCCOC(C)=O	inactive	inactive	inactive	inactive	inactive	inactive	inactive	inactive	inactive		
S=C(SSC(=S)N1CCCCC1)N1CCCCC1	0.151 µM (active)	16.9 µM (active)	26.8 µM (active)	inactive		0.213 µM (active)	inactive		0.169 µM (active)		
Oc1ccccc1Br	inactive	inactive	inactive	inactive	inactive	inactive	inactive	inactive	inactive		
CC(C)C(=O)Cl	inactive	inactive	inactive	inactive	inactive	inactive	inactive	inactive			
CC(=[OH+])/C=C(/C)[O-].CC(=[OH+])/C=C(\C)[O-].CC(=[OH+])/C=C(\C)[O-].[Al]	inactive	inactive	inactive	inactive		inactive	inactive	inactive	inactive		
Oc1c(Cl)c(Cl)cc(Cl)c1Cl	42.5 µM (active)	47.6 µM (active)	inactive		inactive	inactive	inactive	inactive			
CCN	inactive	inactive	inactive	inactive	inactive	inactive	inactive	inactive	inactive		
O=c1oc2ccccc2c(O)c1Cc1c(O)c2ccccc2oc1=O	inactive	inactive		inactive	inactive	inactive		inactive	inactive		0.643% (inactive)
[Cl][Sb]([Cl])[Cl]	24.5 µM (active)	inactive	inactive	inactive	inactive	inactive	inactive	inactive			
